# Source: PubChem BioAssay
# DRD3 antagonist: blocks the human D3 dopamine receptor; P35462; D3R cells, DiscoveRx beta-arrestin luminescence, antagonist mode; hits give low values; max response, negative = inhibition, %; 360,000 compounds, 2.5% hits; AID 652054; in the data active = max response below about -50%; inconclusive = no clear call, values can overlap the other calls; note: % is set by controls: 0 for no effect and ±100 for the full control effect
# Target sequence (P35462 whole entry, looked up): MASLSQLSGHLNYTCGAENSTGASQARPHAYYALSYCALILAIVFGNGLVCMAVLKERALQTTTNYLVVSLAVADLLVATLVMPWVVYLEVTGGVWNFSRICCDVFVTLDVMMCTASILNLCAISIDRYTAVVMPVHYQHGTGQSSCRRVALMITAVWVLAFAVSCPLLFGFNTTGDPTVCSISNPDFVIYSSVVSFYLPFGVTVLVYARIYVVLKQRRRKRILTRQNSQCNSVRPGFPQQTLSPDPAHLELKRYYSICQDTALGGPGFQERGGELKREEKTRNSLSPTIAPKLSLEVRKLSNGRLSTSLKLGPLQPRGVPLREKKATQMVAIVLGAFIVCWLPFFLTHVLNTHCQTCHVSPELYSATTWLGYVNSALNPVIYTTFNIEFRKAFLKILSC
#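 Cells expressing the human receptor were seeded at 1500 cells/well, incubated overnight at 37 degrees C in 5% CO2, then exposed to library compounds with dopamine controls for 90 minutes at 37 degrees C before luminescent detection.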
# uPA surface inh: blocks generation of uPA at the cell surface. AID 540303. Potency, µM (series often up to 38.3 µM), without a hit: at the top dose activity change, negative = inhibition, usual class: inhibitors. cell surface uPA generation assay, qHTS. 330,000 compounds, 0.31% hits; active = well fitted inhibition curve with a large enough effect; inconclusive = small, poorly fitted or top-dose-only effect; inactive = no such curve, though single readings can be large or run the other way; tested in mouse RAW 264.7 cells; note: potency is the fitted concentration of half-maximal effect; % is set by controls: 0 for no effect and ±100 for the full control effect; nearly all actives have a fitted effect of over 55% in size
# D3 ag: D3 dopamine receptor (human) agonism | P35462 | D3R DiscoveRx beta-arrestin cells, luminescence, 90 min | max activation, % | 410,000 compounds, 0.58% hits; in the data active = max activation above about 30%; note: 0% is about no effect
#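 Cells at 1500/well, incubated overnight, then treated with pinned compounds (dopamine as control) for 90 min at 37 degrees C. DiscoveRx reagent added for 30 - 60 minutes at room temperature; luminescence read.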
# RGS4 inhibitor: inhibitors of human regulator of G protein signaling 4 | 390,000 compounds, 0.039% hits | Transcreener GDP fluorescence polarization, RGS4-accelerated GTP hydrolysis | P49798 | Potency, µM (top dose mostly 114 µM), inactives show at the top dose activity change, negative = inhibition, usual class: inhibitors; active = well fitted inhibition curve with a large enough effect; inconclusive = small, poorly fitted or top-dose-only effect; inactive = no such curve, though single readings can be large or run the other way; note: potency is the fitted concentration of half-maximal effect; % is set by controls: 0 for no effect and ±100 for the full control effect; nearly all actives have a fitted effect of over 75% in size
# Target sequence (P49798 whole entry, looked up): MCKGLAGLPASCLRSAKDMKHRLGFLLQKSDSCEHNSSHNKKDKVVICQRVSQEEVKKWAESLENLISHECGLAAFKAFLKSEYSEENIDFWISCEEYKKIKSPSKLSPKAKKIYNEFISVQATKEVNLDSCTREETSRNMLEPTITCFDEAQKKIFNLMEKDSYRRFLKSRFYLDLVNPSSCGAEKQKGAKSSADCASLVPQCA
#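 MLSMR compounds (23 nl, pin-transferred) preincubated 10 min at room temperature with a 500nM (2x) first reagent, then RGS4 at 900nM (2x) plus Transcreener GDP mix added; fluorescence polarization (620/688 nm) read before and after 90 min at 30 °C.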
# The depositor's hits bear a star; ? = inconclusive; · = no result shown; [ ] = dose if it differs, or a comment. Only some compounds are listed: those with a hit (about 3.1% of all), similar ones and a draw of the others.
SMILES,DRD3 antagonist,uPA surface inh,D3 ag,RGS4 inhibitor
CCOC(=O)c1c(C)oc2c1c(C=NCc1ccccn1)c(O)c1ccccc12,-105*,12%,0,-25%
O=C(NC1CCN(Cc2ccccc2)CC1)c1cccc(NS(=O)(=O)c2ccc(Br)cc2)c1,-109*,-18%,-27,-5%
COc1ccc2c(Sc3ccc(C)cc3)c(C(=O)NCC(C)c3ccccc3)[nH]c2c1 (configuration not stated),·,·,-10,-28%
COc1cccc(OC)c1OCCNC(C)(C)C,5,6%,9,25%
COc1ccc(CN2CCC(C)(Oc3ccc4c(c3)OCO4)C2)c2ccccc12 (configuration not stated),0,·,-7,·
CCOC(=O)NC(NC(=S)Nc1ccc(OCC)cc1)C(Cl)(Cl)Cl (configuration not stated),-8,6%,0,-35%
Cc1ccc(N(C)S(=O)(=O)c2ccc(-c3cc(C)no3)s2)cc1,-7,2.2µM*,-11,-12%
CC(C)c1ccc(NC2(C#N)C(=O)Nc3ccccc32)cc1 (configuration not stated),-53*,-2%,-7,8%
OCCC1CN(Cc2cnn(-c3ccccc3Cl)c2)CCN1Cc1ccsc1 (configuration not stated),-68*,-13%,-17,22%
CO/S(=N\S(=O)(=O)c1ccc(Cl)cc1)c1ccc([N+](=O)[O-])cc1 (configuration not stated),·,·,·,12µM*
COc1cccc(C(NC(C)=O)c2nc(-c3cccc4cccnc34)cs2)c1 (configuration not stated),-14,·,57*,·
O=C(C1CCCN(S(=O)(=O)c2cccc3nonc23)C1)N1CCN(c2ccccc2Cl)CC1 (configuration not stated),-9,-8%,5,-3%
CN(C)c1ccc(/C=C(/C#N)C(=O)NCc2ccccc2)o1,-88*,3%,-17,-26%
CCOC(=O)c1c(C)oc2nc(C)nc(NCC3CCN(Cc4ccc(Cl)cc4)CC3)c12,·,·,-18,-8%
Cc1ccc(-c2nc(N3CCCC(C)C3)c3ccccc3n2)cc1 (configuration not stated),·,·,-3,-17%
COc1ccc(CCC(=O)NC2CC(=O)N(c3ccc(C)cc3)C2)cc1 (configuration not stated),·,·,71*,7%
O=C(NCCc1ccc(Cl)cc1)c1ncn[nH]1,7,1%,-1,-9%
Cc1cc(C)cc(N2C(=O)CC(c3ccc(C(F)(F)F)cc3)C3=C2COC3=O)c1 (configuration not stated),·,·,-1,10%
CC[C@@]12C(=O)N(c3ccc(C)cc3)C(=O)N1[C@H](c1cccc(C)c1)[C@@H]1C(=O)N(Cc3ccccc3)C(=O)[C@@H]12,0,-3%,30*,-2%
COc1ccc(C2/C(=C(/O)c3ccc(Cl)cc3)C(=O)C(=O)N2CCN2CCOCC2)c(OC)c1 (configuration not stated),0,1%,1,4%
CCn1cc([N+](=O)[O-])c(C(=O)N2N=C(c3ccc4ccccc4c3)CC2c2cc(Br)ccc2O)n1 (configuration not stated),-61*,-7%,2,-14%
OC1c2cc(Cl)ccc2-c2c(Cl)cc(Cl)cc21 (configuration not stated),8,-3%,3,-16%
CC1CCCN(CCC(=O)c2ccc(Br)cc2)C1 (configuration not stated),-1,-12%,-15,?
CCOc1ccccc1N1CCN(CC(O)COC2CCCc3ccccc32)CC1 (configuration not stated),-89*,1%,-22,-13%
Cc1ccccc1N(C)S(=O)(=O)c1ccc2[nH]cc(C(=O)NCC3CCCO3)c(=O)c2c1 (configuration not stated),-69*,17%,9,-16%
SMILES,DRD3 antagonist,uPA surface inh,D3 ag,RGS4 inhibitor
OCC1(Cc2ccccc2Cl)CCN(C/C=C/c2ccccc2)CC1,-78*,-1%,-20,13%
O=C(CN1CCN(S(=O)(=O)c2ccc(Cl)cc2)CC1)Nc1ccc(F)cc1F,0,8%,3,-41%[11.4 µM]
CCCCC(c1nnnn1C1CCCC1)N1CCN(C2CCCCC2)CC1 (configuration not stated),-60*,-2%,-23,7%
CN1CCc2c(sc(NC(=O)c3ccco3)c2C(N)=O)C1,?,-8%,-14,-27%
CCN(CC)c1ccc(/C=C(/C#N)c2nc3ccccc3[nH]2)c(OC(C)C)c1,8,10µM*,-2,-19%
C/C=C(\C)C(=O)NCCN1C2=NC[C@H](Cc3ccccc3)N2C[C@@H]1Cc1ccc(OC)cc1,-52*,4%,0,-1%
CCOC(=O)c1oc2ccc(CNCCO)c(Cl)c2c1C,-54*,6%,-17,12%[11.4 µM]
CCCS(=O)(=O)c1nc(S(=O)(=O)c2ccc(C)cc2)c(NCc2ccccc2Cl)s1,·,·,-12,-10%
CN(c1ccccc1)S(=O)(=O)c1cccc(NC(=O)c2ccc(Cl)c([N+](=O)[O-])c2)c1,0,-10%,-8,-13%
CCOc1ccccc1C(=O)NC1CCN(Cc2ccccc2)CC1,-73*,2%,-11,-22%
OCCNCCOc1ccccc1F,-3,2%,-6,1%
CCOC(=O)c1c(NC(=O)CSc2cn(CCNC(=O)c3ccc(OC)c(OC)c3)c3ccccc23)sc2c1CCCC2,·,·,-1,14%
COc1ccc(N2CCN(C(=O)CCn3c(=O)[nH]c4cc(OC)c(OC)cc4c3=O)CC2)cc1,·,·,6,11%
COc1ccc(Cl)cc1C(=O)NCC(c1ccco1)N1CCCC1 (configuration not stated),-81*,·,-56,2%
OCCC1CN(Cc2cccs2)CCN1Cc1ccccc1 (configuration not stated),-24,-1%,-19,40%
O=[N+]([O-])c1cccc(CN2CCN(c3ncccn3)CC2)c1,-14,2%,1,-36%
Cc1ccc(C(=O)Nc2nc3ccc(S(C)(=O)=O)cc3s2)o1,22,-12%,-1,-27%
COc1ccc(OC)c(-n2c(-c3cc(-c4ccc(F)cc4)n[nH]3)n[nH]c2=S)c1,-81*,-6%,-3,-9%
CCOC1=C2[C@H](c3ccccc3)N(S(=O)(=O)c3ccc(C)cc3)C(C(C)(C)C)[C@H]2n2c(=O)n(-c3ccccc3)c(=O)n2C1 (some centres not stated),0,·,6,·
Cc1ccc(CNC(=O)c2ccc3c(c2)N(Cc2ccccc2F)C(=O)c2ccccc2S3(=O)=O)cc1,·,·,-8,13%
COCCn1c(C)cc(C2=NNC(=Nc3ccc(OC)cc3)SC2)c1C,-12,?,-3,-36%
CN(C)CC/C=C1\c2ccccc2Sc2cc(F)c(Cl)cc21,-81*,3%,-42,-21%
OC(COc1cccc2ccccc12)CN1CCN(c2ccccc2)CC1 (configuration not stated),-54*,8%,35*,6%
CN(c1ccccc1)S(=O)(=O)c1ccc2c(c1)OCCO2,-11,-17%,41*,15%
CC(NC(=O)CN1C(=O)COc2ccc(S(=O)(=O)N3CCCCCC3)cc21)c1ccccc1 (configuration not stated),·,·,2,-18%
O=C(CCC(F)(F)F)N1CCC(CO)(CCc2ccccc2)CC1,-16,1%,-10,-4%
O=C(CNCC1CCCO1)Nc1ccc(N2CCCCCC2)cc1 (configuration not stated),-21,-4%,-10,-8%
CCN(CC)S(=O)(=O)c1ccc(NC(=O)CC(NC(C)=O)c2ccccc2)cc1 (configuration not stated),-78*,-3%,2,-28%
CC(NS(=O)(=O)c1ccc(Cl)c(Cl)c1)C(=O)Nc1cccnc1 (configuration not stated),-57*,5%,-5,-1%
COC(=O)c1ccc2c(=O)n(NC(C)=O)c(=S)[nH]c2c1,11,·,-15,-28%
